Several values for one entry are separate records, joined by “and”; a condition that tells them apart may be missing. Equal entries are not always repeated. Records with an inconclusive call do not appear. Entries that show only a call come without a potency. The source holds several records for some structures; these can differ, active in one and inactive in another. Activity calls are given as the source filed them. The call rests on the fitted dose curve; in most records, active means well fitted curve in the direction sought with a large enough effect in the repeat runs; inconclusive means weak or mixed curves; inactive means no such curve, though single readings can be large; an effect the other way counts as inactive or inconclusive.
Experiments:
[1] = Caspase-3/7 induction in HepG2 cells by small molecules, qHTS assay (AID 1346978); further: nearly all actives have a fitted effect of over 15% in size
Method in brief: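 Wild-type HepG2 cells, 2,000/well, settled 5 hr at 37 C and 5% CO2, then compound-treated for 17 hr; caspase-3/7 activity read by luminescent Caspase-Glo 3/7 after 30 min at room temperature.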

[2] = Caspase-3/7 induction in CHO-K1 cells by small molecules, qHTS cell viability counter screen (AID 1346979); further: nearly all actives have a fitted effect of over 35% in size; further: potency means the concentration at half of the fitted maximal effect
Method in brief: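 CHO-K1 wt, 1,500 cells/well; 5hr pre-incubation 37C/5% CO2; compound pin transfer (DMSO); 16hr exposure; CellTiter-Fluor added, 1hr, fluorescence read.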

[3] = Caspase-3/7 induction in CHO-K1 cells by small molecules, qHTS assay (AID 1346980); further: nearly all actives have a fitted effect of over 15% in size; further: potency means the concentration at half of the fitted maximal effect
Method in brief: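 Wild-type CHO-K1 cells exposed to compounds for 17hr at 37 C, 5% CO2. Caspase-3/7 activity then measured by Caspase-Glo 3/7 luminescence after 30min at room temperature.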

[4] = Caspase-3/7 induction in HepG2 cells by small molecules, qHTS cell viability counter screen (AID 1346981); further: nearly all actives have a fitted effect of over 30% in size; further: potency means the concentration at half of the fitted maximal effect
Method in brief: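 Treatment of HepG2 cells with DMSO-delivered compounds ran 16 hr at 37 C following a 5-hr pre-incubation of 2,000 cells/well. CellTiter-Fluor fluorescence, read after 1 hr, served as the viability measure in a qHTS format.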

[5] = molecular target: Nuclear receptor subfamily 1 group I member 2 (Homo sapiens) (UniProt O75469); assay: Human pregnane X receptor (PXR) small molecule agonists, qHTS assay (AID 1346982); further: nearly all actives have a fitted effect of over 35% in size; further: potency means the concentration at half of the fitted maximal effect
Sequence of Nuclear receptor subfamily 1 group I member 2 (Homo sapiens) (O75469 whole entry, looked up): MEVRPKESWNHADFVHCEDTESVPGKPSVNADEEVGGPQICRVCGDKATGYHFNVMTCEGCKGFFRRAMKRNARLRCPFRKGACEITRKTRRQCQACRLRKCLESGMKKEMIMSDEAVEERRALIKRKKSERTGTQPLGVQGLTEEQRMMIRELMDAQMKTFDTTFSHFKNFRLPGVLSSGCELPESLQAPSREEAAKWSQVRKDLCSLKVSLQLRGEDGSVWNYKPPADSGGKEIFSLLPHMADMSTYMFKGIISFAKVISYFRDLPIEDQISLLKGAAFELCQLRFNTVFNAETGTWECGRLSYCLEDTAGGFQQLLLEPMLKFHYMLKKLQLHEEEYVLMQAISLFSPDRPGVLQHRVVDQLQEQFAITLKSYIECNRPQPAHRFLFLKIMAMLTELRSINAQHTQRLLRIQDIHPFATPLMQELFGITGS
Method in brief: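 Stable HepG2 line reporting PXR-mediated CYP3A4 expression via luciferase. Treatment: 24 hr with compounds in DMSO at 37 C. Detection: ONE-Glo luminescence.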

[6] = molecular target: Nuclear receptor subfamily 1 group I member 2 (Rattus norvegicus) (UniProt Q9R1A7); assay: Rat pregnane X receptor (rPXR) activation by small molecules, qHTS assay (AID 1346983); details: rPXR luciferase reporter cells, One-Glo luminescence, 24 h; stronger effect = higher value; further: nearly all actives have a fitted effect of over 20% in size
Sequence of Nuclear receptor subfamily 1 group I member 2 (Rattus norvegicus) (Q9R1A7 whole entry, looked up): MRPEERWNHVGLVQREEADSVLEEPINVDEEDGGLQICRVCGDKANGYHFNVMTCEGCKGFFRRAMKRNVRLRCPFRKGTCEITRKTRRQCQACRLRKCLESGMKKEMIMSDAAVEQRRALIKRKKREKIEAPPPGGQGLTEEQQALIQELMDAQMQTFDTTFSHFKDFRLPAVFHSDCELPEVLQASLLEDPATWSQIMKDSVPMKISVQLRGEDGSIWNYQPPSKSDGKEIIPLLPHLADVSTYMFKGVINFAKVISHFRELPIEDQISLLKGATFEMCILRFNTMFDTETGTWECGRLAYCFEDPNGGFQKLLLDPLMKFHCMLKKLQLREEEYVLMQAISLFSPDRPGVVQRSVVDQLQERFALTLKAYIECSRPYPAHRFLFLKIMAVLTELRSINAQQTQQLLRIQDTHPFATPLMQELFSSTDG
Method in brief: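 Cell-based rPXR activation assay: rPXR cells, 2,000 per well, rested 5hr at 37 C, then exposed to compounds in DMSO for 24 hr at 37 C. Luciferase activity read by One-Glo luminescence after 30 min at room temperature.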

[7] = molecular target: Nuclear receptor subfamily 1 group I member 2 (Homo sapiens) (UniProt O75469); assay: CYP3A4 induction through human pregnane X receptor (PXR) by small molecules, qHTS assay (AID 1346984); further: nearly all actives have a fitted effect of over 40% in size
Method in brief: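 After 24 h at 37C with compound, DPX-2 cells (HepG2, co-transfected PXR response element and CYP3A4 promoter-luciferase) got 3uM final P450-Glo Luciferin-IPA for 3 h; One-Glo luminescence followed.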

[8] = molecular target: Nuclear receptor subfamily 1 group I member 2 (Homo sapiens) (UniProt O75469); assay: Human pregnane X receptor (PXR) activation by small molecules, qHTS assay (AID 1346985); further: nearly all actives have a fitted effect of over 40% in size
Method in brief: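 DPX-2 cells (HepG2 co-transfected with a PXR response element and a CYP3A4-promoter luciferase construct) were seeded at 2,000 per well, rested 5 hr at 37C, then exposed to DMSO-dissolved compounds for 24 hr. Activation was read as luciferase luminescence.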

[9] = molecular target: Cytochrome P450 2D6 (Homo sapiens) (UniProt P10635); assay: Cytochrome P450 Family 2 Subfamily D Member 6 (CYP2D6) small molecule antagonists: luciferase reporter qHTS assay (AID 1671196); further: nearly all actives have a fitted effect of over 50% in size; further: potency means the concentration at half of the fitted maximal effect; on activity change, negative = inhibition: series mostly up to about 120 µM
Sequence of Cytochrome P450 2D6 (Homo sapiens) (P10635 whole entry, looked up): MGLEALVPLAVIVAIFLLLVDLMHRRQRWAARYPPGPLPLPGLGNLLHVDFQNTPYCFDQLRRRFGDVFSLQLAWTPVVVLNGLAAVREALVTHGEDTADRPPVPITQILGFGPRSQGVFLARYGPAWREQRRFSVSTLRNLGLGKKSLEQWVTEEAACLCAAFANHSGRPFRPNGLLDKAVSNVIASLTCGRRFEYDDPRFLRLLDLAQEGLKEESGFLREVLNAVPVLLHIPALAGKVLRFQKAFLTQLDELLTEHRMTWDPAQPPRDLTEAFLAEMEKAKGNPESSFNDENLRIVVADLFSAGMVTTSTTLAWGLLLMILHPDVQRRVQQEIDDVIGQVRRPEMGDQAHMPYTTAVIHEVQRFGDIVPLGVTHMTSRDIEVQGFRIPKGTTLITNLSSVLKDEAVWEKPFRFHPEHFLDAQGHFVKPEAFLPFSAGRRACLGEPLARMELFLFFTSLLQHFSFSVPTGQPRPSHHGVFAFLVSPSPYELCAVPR
Method in brief: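 Chemicals tested for interference with CYP2D6 activity; proluciferin substrate, NADPH regeneration, 1 h at room temperature, luminescent detection.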

[10] = molecular target: Cytochrome P450 2C19 (Homo sapiens) (UniProt P33261); assay: Cytochrome P450 Family 2 Subfamily C Member 19 (CYP2C19) small molecule antagonists: luciferase reporter qHTS assay (AID 1671197); further: nearly all actives have a fitted effect of over 65% in size; further: potency means the concentration at half of the fitted maximal effect; on activity change, negative = inhibition: series mostly up to about 120 µM
Sequence of Cytochrome P450 2C19 (Homo sapiens) (P33261 whole entry, looked up): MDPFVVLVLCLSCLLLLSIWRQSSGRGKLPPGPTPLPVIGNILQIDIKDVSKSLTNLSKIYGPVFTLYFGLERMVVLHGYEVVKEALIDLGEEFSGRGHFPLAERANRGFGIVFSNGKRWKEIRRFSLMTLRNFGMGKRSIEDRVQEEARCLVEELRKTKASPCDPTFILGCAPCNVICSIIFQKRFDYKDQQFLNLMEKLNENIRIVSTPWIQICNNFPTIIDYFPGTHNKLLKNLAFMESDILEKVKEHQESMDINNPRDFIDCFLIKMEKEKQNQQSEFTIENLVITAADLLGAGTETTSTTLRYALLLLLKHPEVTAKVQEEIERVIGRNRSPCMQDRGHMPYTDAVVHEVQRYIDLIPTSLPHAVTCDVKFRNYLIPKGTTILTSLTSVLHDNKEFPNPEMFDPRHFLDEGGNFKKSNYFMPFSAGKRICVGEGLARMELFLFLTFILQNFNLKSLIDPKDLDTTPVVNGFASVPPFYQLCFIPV
Method in brief: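 Light output is proportional to CYP2C19 activity: proluciferin substrate is converted to luciferin, then detected by a luciferin detection reagent that also stops the 1 h, 37C NADPH-driven reaction. Ketoconazole serves as positive control.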

Compound	Potency [1]	Potency [2]	Potency [3]	Potency [4]	Potency [5]	max activation [6]	Potency [7]	outcome [8]	Potency [9]	Potency [10]	activation [5]	activity change, negative = inhibition [9]	activity change, negative = inhibition [10]
O=c1c(O)c(-c2ccc(O)c(O)c2)oc2cc(O)cc(O)c12	inactive	54.5 µM (active)	inactive	48.6 µM (active) and 54.5 µM (active)	48.6 µM (active) and 69.1 µM (active)	-3.01% (inactive)	inactive	inactive	63.4 µM (active) and inactive	inactive			
CCCCCCCC(=O)O	inactive	inactive	inactive	inactive	inactive	0.66% (inactive)	inactive	inactive	inactive	38.5 µM (active) and inactive			
C=C1C[C@]23C[C@@]1(O)CC[C@H]2[C@@]12C=C[C@H](O)[C@@](C)(C(=O)O1)[C@H]2[C@@H]3C(=O)O	inactive	inactive	inactive	inactive									
CN1Cc2c(N)cccc2C(c2ccccc2)C1 (stereo not given)	inactive	inactive	inactive	inactive	inactive	-2.53% (inactive)	inactive	inactive	5.03 µM (active) and 12.3 µM (active)	inactive			
CC(=O)OC(C)(C)C1CC=C(C)CC1 (stereo not given)	inactive	inactive	inactive	inactive	inactive				inactive	35.6 µM (active)			
CCN(CC)CCNC(=O)c1ccc(N)cc1	inactive	inactive	inactive	inactive									
CCc1cccc(CC)c1N	inactive	inactive	inactive	inactive	inactive				inactive	inactive and 79.6 µM (active)			
Brc1ccc(Oc2ccc(Br)cc2)cc1	inactive	inactive	inactive	inactive	inactive				inactive	12.6 µM (active) and 5.03 µM (active)			
CCOC(=O)c1ccc(O)cc1	inactive	inactive	inactive	inactive	inactive	-2.61% (inactive)		inactive					
CC(=O)Nc1ccc(CC(=O)O)cc1	inactive	inactive	inactive	inactive	inactive	-3.84% (inactive)	inactive	inactive	inactive	inactive			
CC1(C)[C@@H](O[C@H]2O[C@H](C(=O)O)[C@@H](O)[C@H](O)[C@H]2O[C@@H]2O[C@H](C(=O)O)[C@@H](O)[C@H](O)[C@H]2O)CC[C@]2(C)[C@H]3C(=O)C=C4[C@@H]5C[C@@](C)(C(=O)O)CC[C@]5(C)CC[C@@]4(C)[C@]3(C)CC[C@@H]12	inactive	inactive	inactive	inactive	inactive	-0.648% (inactive)	inactive	inactive	inactive	inactive			
CO[Si](CCCNCCN)(OC)OC	inactive	5.53 µM (active) and inactive	27.7 µM (active) and inactive	62 µM (active) and inactive	13.9 µM (active) and inactive				inactive	inactive			
COc1ccc(N)c(OC)c1	inactive	inactive	inactive	inactive	inactive				1.53 µM (active) and 17.8 µM (active)	15.3 µM (active) and 35.6 µM (active)			
COc1ccc2cc3[n+](cc2c1OC)CCc1cc2c(cc1-3)OCO2	inactive	inactive	inactive	54.9 µM (active)	inactive				180 nM (active) and 2.19 µM (active)	20.2 µM (active) and inactive			
O=C1OC(=O)c2c(Cl)c(Cl)c(Cl)c(Cl)c21	inactive	inactive	inactive	inactive	inactive				inactive				
OCCOCCOCCOCCOCCO	inactive	15.7 µM (active) and inactive	inactive	inactive									
NC1CCCCC1N (stereo not given)	inactive	inactive	inactive	inactive									
CCCOCC(C)O (stereo not given)	inactive	inactive	inactive	inactive	inactive				inactive	inactive			
CC1(C)C(=O)N(Cl)C(=O)N1Cl	inactive	inactive	inactive	inactive	inactive				inactive	71.1 µM (active)			
OB(O)O	inactive	inactive	inactive	inactive	inactive	-0.586% (inactive)	inactive	inactive	inactive	inactive			
Cc1ccc([N+](=O)[O-])cc1N	inactive	inactive	inactive	inactive	inactive				35.5 µM (active) and 39.9 µM (active)	35.5 µM (active) and 44.8 µM (active)			
CCCCCCCCO	inactive	inactive	inactive	inactive	inactive				inactive	inactive			
OCC(O)CS (stereo not given)	inactive	inactive	inactive	inactive	inactive	-1.93% (inactive)	inactive	inactive	inactive	inactive			
O=C(O)Cc1c[nH]c2ccccc12	inactive	inactive	inactive	inactive	inactive				inactive	17.8 µM (active) and inactive			

Compound	Potency [1]	Potency [2]	Potency [3]	Potency [4]	Potency [5]	max activation [6]	Potency [7]	outcome [8]	Potency [9]	Potency [10]	activation [5]	activity change, negative = inhibition [9]	activity change, negative = inhibition [10]
CCCCCNCCCCC	inactive	inactive	inactive	inactive	inactive				36.4 µM (active)	inactive			
C=C(CC(=O)O)C(=O)O	inactive	inactive	inactive	inactive									
O=Cc1ccc(CO)o1	inactive	inactive	inactive	inactive	inactive				inactive	inactive			
OCc1ccc(Cl)cc1Cl	inactive	inactive	inactive	inactive	inactive	-2.12% (inactive)	inactive	inactive	inactive	inactive			
CC(=O)OC[C@H]1O[C@@](COC(C)=O)(O[C@H]2O[C@H](COC(C)=O)[C@@H](OC(C)=O)[C@H](OC(C)=O)[C@H]2OC(C)=O)[C@@H](OC(C)=O)[C@@H]1OC(C)=O	inactive	inactive	inactive	inactive	inactive	-1.94% (inactive)	inactive	inactive	inactive	inactive			
CCCCCCCCCCCC(=O)N(C)CC(=O)O	inactive	inactive	inactive	inactive	59.2 µM (active)						-3.89% [at 8.39 µM] (inactive)	-25.2% [at 10.5 µM] (inactive)	17.6% [at 10.5 µM] (inactive)
CCCCCCC(=O)O	inactive	inactive	inactive	inactive	inactive				inactive	inactive			
CCCCCC(C)=O	inactive	inactive	inactive	inactive	inactive				inactive	81.3 µM (active) and inactive			
CCCOC(=O)NCCCN(C)C	inactive	inactive	inactive	inactive	inactive				inactive and 35.6 µM (active)	35.6 µM (active) and inactive			
Clc1cccc(Cl)c1NC1=NCCN1	inactive	inactive	inactive	inactive									
C1CCCNCC1	inactive	inactive	inactive	inactive	inactive				inactive	inactive			
CCc1cccc(O)c1	inactive	inactive	inactive	inactive	inactive				inactive	40.8 µM (active)			
CCOC(=O)CC(=O)OCC	inactive	inactive	inactive	inactive	inactive				inactive	inactive			
OC[C@H]1O[C@@H](Oc2ccc(O)cc2)[C@H](O)[C@@H](O)[C@@H]1O	inactive	inactive	inactive	inactive	inactive	-0.143% (inactive)		inactive	inactive	inactive			
COC(=O)/C=C\C(=O)OC	inactive	inactive	inactive	inactive	inactive				inactive	inactive			
O=C(c1ccccc1)c1ccc(O)c(O)c1O	inactive	69.1 µM (active) and 61.1 µM (active)	inactive	61.6 µM (active)	54.9 µM (active)				63.8 µM (active)	80.4 µM (active) and 63.3 µM (active)			
O=C1CCCCCCCCCCC1	inactive	inactive	inactive	inactive	inactive				inactive	inactive			
COc1c2ccoc2cc2oc(=O)ccc12	inactive	inactive	inactive	inactive	55.7 µM (active) and 21.7 µM (active)				4.08 µM (active) and inactive	5.77 µM (active) and 8.94 µM (active)			
CS(=O)(=O)c1ccc(Cl)cc1	inactive	inactive	inactive	inactive	inactive				inactive	inactive			
O=[N+]([O-])c1cc(C(F)(F)F)ccc1Cl	inactive	inactive	inactive	inactive	inactive				inactive	inactive			
OCC(CO)(CO)CO	inactive	inactive	inactive	inactive	inactive				inactive	inactive			
Cc1ccncc1	inactive	inactive	inactive	inactive	inactive				inactive	inactive			
NC(=O)c1ncn([C@@H]2O[C@H](CO)[C@@H](O)[C@H]2O)n1	inactive	inactive	inactive	inactive	9.1 µM (active) and inactive				inactive	inactive			

From PubChem BioAssay (Tox21)
